Measurements published in the supplement of paper PMC11732987, “Enantioselective OTUD7B fragment discovery through chemoproteomics screening and high-throughput optimisation” (Communications Chemistry, 2025).

How the values were obtained:
Assay in all cases: log2 ratio of Biotin-Ahx-Ub-VS probe labelling (fragment/DMSO); higher = less target engagement (more negative = stronger competition), active = hit call of the paper (q ≤ 0.05, log2 ratio ≤ -1)
Conditions in all cases: compound concentration: 200 uM; treatment time: 3 h
USP42 = target: T1, USP42 (UniProt Q9H9J4)
T1 sequence (whole entry): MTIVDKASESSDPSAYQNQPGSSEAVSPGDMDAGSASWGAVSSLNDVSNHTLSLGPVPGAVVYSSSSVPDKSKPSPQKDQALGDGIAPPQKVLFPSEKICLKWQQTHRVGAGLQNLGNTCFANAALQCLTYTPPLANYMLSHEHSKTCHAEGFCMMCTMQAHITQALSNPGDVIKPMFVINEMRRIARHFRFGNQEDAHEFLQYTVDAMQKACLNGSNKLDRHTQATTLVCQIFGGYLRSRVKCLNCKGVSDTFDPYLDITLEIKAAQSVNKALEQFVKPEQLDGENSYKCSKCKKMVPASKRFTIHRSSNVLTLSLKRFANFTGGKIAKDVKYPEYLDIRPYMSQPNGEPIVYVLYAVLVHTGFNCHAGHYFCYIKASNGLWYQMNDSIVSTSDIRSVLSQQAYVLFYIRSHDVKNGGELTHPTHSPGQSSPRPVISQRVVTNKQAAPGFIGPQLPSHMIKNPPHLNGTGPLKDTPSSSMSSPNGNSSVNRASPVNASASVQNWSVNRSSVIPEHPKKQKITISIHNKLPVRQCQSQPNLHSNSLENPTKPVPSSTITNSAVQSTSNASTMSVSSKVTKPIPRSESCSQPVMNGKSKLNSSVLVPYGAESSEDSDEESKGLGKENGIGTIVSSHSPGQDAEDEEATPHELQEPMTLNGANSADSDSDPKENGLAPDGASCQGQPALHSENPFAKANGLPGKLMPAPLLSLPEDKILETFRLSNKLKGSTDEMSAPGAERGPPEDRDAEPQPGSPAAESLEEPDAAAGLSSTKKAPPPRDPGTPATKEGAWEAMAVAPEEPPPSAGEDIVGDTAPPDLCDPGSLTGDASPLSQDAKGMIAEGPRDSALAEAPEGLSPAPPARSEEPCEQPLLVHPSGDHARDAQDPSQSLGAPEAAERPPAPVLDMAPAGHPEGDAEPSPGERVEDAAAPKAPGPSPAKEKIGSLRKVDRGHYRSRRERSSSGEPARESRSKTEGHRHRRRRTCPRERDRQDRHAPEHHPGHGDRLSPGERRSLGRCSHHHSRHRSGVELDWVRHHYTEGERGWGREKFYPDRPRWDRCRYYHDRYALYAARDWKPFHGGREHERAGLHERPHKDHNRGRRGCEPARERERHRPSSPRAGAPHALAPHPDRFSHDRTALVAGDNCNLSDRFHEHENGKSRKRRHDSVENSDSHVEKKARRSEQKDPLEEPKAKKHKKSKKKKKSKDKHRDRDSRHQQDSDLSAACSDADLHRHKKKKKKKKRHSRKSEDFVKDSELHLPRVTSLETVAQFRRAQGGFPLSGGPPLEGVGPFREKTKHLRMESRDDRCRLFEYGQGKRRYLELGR
Procedure, shortened: (§1)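 Labelling with Biotin-Ahx-Ub-VS (0.5 µM final, 1 h) followed a 3 h triplicate treatment of HEK293T lysate (495 µg per sample, Tris/CHAPS/IGEPAL buffer with protease inhibitors) with fragment at 200 µM or vehicle. Labelled DUBs were NeutrAvidin-enriched, digested with LysC and trypsin, and run by diaPASEF LC-MS/MS. The values, average log2 fragment/vehicle ratios by unpaired t-test, come from global-median-normalised Spectronaut label-free quantities. Proteins with ≥2 unique peptides were used.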

USP46 = USP46 (UniProt P62068)
Procedure, shortened: as §1

USP47 = target: T2, USP47 (UniProt Q96K76)
T2 sequence (whole entry): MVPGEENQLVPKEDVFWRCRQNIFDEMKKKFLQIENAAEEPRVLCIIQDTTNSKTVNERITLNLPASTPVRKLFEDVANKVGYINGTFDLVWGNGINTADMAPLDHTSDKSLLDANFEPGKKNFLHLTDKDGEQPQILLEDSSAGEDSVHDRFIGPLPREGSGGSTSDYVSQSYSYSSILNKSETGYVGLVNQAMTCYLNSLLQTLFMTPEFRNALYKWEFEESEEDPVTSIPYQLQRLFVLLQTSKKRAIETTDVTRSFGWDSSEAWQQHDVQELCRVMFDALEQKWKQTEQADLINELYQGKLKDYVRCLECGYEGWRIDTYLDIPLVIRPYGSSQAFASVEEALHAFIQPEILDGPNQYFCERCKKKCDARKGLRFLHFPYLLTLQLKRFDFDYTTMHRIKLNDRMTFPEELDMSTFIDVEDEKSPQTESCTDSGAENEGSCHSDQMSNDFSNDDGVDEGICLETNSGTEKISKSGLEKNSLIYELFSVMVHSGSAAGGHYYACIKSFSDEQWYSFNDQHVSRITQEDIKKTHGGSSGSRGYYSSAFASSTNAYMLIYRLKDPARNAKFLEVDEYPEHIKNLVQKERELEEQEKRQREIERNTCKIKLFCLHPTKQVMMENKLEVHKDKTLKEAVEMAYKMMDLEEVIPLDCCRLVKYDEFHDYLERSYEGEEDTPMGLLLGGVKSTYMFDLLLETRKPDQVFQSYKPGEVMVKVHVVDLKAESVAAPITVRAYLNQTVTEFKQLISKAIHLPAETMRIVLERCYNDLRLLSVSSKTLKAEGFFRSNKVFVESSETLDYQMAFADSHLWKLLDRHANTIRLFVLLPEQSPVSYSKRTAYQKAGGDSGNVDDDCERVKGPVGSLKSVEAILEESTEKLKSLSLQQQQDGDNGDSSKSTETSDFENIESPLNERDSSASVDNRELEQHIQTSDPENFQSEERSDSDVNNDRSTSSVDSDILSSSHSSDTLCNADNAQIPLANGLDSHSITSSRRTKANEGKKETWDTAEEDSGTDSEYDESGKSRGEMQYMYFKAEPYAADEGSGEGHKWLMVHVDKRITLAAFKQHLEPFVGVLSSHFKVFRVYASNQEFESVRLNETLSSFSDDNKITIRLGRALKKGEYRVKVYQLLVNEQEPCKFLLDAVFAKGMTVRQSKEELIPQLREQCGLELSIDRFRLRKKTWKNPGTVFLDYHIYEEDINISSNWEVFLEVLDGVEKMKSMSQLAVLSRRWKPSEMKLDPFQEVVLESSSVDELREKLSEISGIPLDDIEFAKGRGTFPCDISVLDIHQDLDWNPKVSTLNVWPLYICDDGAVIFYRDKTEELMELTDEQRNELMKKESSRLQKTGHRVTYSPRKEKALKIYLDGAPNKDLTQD
Procedure, shortened: as §1

USP48 = target: T3, USP48 (UniProt Q86UV5)
T3 sequence (whole entry): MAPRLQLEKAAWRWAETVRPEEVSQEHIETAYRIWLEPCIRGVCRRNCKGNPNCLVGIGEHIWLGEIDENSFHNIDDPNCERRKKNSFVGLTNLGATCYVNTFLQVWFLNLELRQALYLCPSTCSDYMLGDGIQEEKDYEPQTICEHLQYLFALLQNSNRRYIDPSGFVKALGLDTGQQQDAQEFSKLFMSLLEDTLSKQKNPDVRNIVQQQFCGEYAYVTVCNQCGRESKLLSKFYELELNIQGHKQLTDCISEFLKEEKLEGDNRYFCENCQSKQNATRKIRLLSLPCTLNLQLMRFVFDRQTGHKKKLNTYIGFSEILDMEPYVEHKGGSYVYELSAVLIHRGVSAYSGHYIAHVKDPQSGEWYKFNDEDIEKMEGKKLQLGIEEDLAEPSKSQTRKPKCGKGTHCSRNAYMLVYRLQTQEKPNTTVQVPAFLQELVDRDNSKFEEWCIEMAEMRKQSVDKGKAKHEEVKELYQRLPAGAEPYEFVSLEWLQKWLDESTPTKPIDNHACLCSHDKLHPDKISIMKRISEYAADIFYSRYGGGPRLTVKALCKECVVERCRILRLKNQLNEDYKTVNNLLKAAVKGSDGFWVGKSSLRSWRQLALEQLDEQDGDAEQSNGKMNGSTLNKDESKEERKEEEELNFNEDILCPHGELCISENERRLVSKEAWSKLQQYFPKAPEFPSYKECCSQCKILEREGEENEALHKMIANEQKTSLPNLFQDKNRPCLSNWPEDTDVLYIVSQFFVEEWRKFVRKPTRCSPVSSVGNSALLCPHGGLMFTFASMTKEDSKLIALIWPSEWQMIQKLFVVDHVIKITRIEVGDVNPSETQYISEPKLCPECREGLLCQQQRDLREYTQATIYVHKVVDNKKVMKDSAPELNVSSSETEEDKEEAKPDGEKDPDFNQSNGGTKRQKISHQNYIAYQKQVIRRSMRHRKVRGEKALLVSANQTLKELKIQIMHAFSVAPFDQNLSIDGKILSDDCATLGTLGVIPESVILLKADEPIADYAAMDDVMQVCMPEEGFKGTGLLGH
Procedure, shortened: as §1

USP5 = target: T4, USP5 (UniProt P45974)
T4 sequence (whole entry): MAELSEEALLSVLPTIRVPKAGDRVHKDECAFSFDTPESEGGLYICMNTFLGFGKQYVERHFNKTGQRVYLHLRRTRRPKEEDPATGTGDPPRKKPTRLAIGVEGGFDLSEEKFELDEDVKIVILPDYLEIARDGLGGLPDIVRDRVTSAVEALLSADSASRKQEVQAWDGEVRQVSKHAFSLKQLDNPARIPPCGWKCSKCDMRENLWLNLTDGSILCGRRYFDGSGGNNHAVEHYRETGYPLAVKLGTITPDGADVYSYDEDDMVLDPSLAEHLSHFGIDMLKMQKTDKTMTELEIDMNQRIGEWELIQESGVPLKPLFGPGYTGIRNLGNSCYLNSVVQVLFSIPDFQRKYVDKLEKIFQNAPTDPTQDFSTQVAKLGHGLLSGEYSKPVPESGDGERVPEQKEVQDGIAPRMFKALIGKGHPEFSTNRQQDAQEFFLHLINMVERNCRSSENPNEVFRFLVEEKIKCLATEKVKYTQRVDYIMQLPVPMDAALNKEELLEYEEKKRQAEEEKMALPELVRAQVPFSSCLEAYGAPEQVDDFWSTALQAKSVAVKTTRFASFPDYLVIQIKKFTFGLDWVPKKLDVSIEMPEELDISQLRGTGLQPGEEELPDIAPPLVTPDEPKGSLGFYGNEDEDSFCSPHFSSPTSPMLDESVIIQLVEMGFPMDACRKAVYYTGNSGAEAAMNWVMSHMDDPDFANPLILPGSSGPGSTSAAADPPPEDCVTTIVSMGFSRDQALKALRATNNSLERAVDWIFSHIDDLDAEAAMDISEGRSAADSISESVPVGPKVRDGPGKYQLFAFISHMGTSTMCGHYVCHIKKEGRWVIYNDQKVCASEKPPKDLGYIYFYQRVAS
Procedure, shortened: as §1

USP54 = USP54 (UniProt Q70EL1)
Procedure, shortened: as §1

USP7 = USP7 (UniProt Q93009)
Procedure, shortened: as §1

USP8 = target: T5, USP8 (UniProt P40818)
T5 sequence (whole entry): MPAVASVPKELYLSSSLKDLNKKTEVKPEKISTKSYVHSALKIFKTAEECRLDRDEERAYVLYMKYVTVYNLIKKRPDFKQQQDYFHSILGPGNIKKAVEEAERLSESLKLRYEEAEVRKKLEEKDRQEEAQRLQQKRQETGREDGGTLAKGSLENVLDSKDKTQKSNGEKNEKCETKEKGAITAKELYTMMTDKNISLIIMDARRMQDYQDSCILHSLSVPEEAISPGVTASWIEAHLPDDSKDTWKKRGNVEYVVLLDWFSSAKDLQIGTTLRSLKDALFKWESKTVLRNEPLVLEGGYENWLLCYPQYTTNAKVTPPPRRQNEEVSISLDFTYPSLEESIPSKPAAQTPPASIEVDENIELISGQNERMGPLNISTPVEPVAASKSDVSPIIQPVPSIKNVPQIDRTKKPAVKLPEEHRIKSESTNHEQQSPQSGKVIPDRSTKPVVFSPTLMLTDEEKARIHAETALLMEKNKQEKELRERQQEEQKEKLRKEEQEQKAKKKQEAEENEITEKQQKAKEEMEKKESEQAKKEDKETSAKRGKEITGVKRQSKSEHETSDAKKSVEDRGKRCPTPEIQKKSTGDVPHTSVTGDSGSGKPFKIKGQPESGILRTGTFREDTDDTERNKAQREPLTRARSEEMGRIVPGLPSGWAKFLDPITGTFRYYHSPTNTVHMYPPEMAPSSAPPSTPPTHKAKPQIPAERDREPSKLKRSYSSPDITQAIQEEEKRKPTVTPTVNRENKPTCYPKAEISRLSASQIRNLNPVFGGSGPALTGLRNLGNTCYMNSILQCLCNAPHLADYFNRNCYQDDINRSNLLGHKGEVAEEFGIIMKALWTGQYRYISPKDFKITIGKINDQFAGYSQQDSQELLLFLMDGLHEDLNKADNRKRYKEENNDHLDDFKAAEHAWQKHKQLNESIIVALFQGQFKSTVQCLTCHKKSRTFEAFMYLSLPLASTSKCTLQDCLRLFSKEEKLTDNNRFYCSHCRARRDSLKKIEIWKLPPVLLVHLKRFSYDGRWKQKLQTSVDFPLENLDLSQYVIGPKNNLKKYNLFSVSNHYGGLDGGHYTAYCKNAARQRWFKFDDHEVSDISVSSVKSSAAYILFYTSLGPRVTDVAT
Procedure, shortened: as §1

USP9X = USP9X (UniProt Q93008)
Procedure, shortened: as §1

UniProt O00487 = target: UniProt O00487
Procedure, shortened: as §1

Measured: log2 ratio of Biotin-Ahx-Ub-VS probe labelling

USP7, sequence (Q93009 whole entry, looked up): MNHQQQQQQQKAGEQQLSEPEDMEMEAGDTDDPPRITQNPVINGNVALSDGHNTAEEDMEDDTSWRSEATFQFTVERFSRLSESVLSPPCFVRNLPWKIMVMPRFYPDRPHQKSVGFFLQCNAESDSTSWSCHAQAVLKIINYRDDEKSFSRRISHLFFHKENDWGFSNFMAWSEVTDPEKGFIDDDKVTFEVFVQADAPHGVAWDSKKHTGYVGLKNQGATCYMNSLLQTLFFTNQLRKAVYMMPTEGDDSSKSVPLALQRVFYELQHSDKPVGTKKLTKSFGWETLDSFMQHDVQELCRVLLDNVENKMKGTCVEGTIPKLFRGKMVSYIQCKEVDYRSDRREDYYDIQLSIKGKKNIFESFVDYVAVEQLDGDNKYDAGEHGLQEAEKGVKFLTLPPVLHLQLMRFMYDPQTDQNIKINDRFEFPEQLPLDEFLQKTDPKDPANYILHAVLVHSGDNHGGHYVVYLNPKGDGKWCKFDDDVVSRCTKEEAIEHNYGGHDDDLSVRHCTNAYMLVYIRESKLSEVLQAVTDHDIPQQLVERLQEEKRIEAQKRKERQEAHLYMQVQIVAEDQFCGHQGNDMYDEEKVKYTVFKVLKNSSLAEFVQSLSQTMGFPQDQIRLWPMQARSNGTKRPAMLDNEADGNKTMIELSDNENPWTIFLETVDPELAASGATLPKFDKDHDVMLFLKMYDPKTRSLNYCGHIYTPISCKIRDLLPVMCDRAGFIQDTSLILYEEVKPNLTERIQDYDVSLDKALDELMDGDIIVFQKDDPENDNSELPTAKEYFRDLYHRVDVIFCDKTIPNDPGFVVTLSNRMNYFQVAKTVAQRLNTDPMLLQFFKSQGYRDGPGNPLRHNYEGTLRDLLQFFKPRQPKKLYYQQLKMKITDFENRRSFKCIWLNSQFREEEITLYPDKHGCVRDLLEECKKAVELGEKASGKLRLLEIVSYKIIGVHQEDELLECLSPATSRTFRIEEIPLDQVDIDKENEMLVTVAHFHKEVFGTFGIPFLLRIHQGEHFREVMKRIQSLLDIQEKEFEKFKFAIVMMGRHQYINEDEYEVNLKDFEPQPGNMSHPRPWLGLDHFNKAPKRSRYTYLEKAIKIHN
USP9X, sequence (Q93008 whole entry): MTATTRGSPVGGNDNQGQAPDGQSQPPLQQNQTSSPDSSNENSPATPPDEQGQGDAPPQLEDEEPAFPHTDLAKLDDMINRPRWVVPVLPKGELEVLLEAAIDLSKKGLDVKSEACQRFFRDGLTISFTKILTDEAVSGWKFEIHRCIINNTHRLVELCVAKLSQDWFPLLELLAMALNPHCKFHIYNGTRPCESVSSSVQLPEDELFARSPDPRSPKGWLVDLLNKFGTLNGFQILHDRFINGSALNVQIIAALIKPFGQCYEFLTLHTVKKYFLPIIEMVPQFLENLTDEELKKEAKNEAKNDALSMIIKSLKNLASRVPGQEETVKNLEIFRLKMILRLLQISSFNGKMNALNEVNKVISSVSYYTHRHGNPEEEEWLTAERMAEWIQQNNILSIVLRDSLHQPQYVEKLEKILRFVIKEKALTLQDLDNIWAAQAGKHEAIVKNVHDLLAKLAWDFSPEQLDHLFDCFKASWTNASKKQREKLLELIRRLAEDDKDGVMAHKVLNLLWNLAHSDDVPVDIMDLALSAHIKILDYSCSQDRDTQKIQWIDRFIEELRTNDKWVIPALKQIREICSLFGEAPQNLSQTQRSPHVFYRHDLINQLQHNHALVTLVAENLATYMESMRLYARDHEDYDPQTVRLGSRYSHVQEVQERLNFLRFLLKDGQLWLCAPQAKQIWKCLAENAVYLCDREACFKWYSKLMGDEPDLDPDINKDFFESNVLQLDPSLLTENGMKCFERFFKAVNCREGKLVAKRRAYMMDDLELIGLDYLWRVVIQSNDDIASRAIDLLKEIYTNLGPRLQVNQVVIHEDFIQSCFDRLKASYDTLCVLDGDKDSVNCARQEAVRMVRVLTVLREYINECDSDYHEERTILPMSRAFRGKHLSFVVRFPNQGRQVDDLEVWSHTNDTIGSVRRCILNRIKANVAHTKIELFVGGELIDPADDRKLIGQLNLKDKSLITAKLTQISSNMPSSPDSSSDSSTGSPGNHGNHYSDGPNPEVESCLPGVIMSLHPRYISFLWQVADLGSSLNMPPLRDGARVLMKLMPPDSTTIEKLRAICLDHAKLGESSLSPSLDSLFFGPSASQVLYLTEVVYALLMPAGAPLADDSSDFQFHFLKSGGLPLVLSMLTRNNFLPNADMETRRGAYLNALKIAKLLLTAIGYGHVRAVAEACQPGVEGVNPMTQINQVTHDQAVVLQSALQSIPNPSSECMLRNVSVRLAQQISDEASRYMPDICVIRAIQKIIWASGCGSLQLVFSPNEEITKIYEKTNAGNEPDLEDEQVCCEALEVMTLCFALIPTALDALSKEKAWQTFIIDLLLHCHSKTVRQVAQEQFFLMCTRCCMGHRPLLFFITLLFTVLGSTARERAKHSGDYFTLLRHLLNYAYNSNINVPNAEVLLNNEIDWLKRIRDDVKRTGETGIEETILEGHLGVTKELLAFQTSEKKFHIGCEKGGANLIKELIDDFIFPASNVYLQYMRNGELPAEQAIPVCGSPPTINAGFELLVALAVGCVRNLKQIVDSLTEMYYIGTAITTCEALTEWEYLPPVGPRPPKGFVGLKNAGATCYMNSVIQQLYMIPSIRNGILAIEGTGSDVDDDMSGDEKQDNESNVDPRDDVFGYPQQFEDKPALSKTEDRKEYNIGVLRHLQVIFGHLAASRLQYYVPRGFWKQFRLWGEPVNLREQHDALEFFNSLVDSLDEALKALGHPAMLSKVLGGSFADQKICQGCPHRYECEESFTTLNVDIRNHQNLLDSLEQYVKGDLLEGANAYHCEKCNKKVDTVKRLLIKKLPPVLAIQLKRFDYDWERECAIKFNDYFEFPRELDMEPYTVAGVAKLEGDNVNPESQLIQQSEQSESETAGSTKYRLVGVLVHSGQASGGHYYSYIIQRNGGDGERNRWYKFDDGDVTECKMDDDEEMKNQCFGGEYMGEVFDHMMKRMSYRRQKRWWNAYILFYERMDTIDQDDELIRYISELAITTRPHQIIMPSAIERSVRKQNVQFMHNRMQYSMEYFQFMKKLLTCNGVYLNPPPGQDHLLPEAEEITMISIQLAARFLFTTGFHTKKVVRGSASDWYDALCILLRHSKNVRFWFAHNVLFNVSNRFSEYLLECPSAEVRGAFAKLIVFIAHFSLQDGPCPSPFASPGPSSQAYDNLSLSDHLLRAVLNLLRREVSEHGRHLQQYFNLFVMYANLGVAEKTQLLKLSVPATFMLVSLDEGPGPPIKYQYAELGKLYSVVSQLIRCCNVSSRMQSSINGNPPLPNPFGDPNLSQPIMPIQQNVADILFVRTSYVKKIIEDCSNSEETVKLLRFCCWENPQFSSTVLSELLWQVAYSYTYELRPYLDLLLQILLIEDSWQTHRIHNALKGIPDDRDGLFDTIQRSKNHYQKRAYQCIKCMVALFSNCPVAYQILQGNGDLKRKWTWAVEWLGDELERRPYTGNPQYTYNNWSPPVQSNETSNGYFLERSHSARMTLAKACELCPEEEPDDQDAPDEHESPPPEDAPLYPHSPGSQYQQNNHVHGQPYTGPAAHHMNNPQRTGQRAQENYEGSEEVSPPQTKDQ
UniProt O00487, sequence (O00487 whole entry): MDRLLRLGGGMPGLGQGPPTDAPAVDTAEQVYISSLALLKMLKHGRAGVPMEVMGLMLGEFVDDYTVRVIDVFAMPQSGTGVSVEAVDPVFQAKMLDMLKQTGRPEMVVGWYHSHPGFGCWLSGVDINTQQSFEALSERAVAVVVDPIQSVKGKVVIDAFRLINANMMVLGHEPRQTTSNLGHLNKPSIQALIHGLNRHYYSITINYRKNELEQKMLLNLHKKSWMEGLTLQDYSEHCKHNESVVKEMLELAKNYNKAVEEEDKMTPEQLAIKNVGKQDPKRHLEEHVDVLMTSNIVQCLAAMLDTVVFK
USP46, sequence (P62068 whole entry): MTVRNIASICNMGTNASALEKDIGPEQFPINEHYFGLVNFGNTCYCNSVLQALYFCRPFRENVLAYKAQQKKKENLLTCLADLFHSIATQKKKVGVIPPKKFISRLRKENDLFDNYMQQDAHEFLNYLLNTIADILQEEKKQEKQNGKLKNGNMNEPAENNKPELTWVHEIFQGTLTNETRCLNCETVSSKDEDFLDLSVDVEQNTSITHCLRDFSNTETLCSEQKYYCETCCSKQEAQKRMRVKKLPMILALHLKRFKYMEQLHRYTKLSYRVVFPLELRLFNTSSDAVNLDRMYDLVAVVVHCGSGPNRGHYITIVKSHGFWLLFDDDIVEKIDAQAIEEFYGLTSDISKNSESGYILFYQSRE

O=C(CCl)Nc1cccc(C(=O)N2CCSCC2)c1
inactive: USP42 0.397 | USP46 -0.00544 | USP47 0.175 | USP48 -0.0892 | USP5 -0.171 | USP54 -0.177 | USP7 -0.299 | USP8 -0.00928 | USP9X -0.091 | UniProt O00487 0.0356
